# Assay results published in PubChem BioAssay (NCI).
# Compounds without any hit were thinned out: in the full panel of roughly 83,000, 20% have a hit.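 Cell lines were cultured in 96-well plates, exposed to a single compound concentration, and assessed for percent growth 48 hours later.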 Unmarked numbers belong to inactive results. The source made the active and inactive calls. Rule for the calls: active = growth percent below 10; inactive = the rest.
# Assays:
# Test in all cases: NCI-60 one-dose screen, 48 h (100 = growth as untreated, 0 = no growth, -100 = all killed)
# Conditions in all cases: 10 µM
# NCI-H23 lung = test system: NCI-H23 lung
# NCI-H226 lung = test system: NCI-H226 lung
# NCI-H322M lung = test system: NCI-H322M lung
# HOP-62 NSCLC = test system: HOP-62 NSCLC
# NCI-H460 lung = test system: NCI-H460 lung
# NCI-H522 lung = test system: NCI-H522 lung
# A549/ATCC NSCLC = test system: A549/ATCC NSCLC
# 786-0 renal = test system: 786-0 renal
# COLO 205 colon = test system: COLO 205 colon
# DU-145 prostate = test system: DU-145 prostate
SMILES,growth (NCI-H23 lung),growth (NCI-H226 lung),growth (NCI-H322M lung),growth (HOP-62 NSCLC),growth (NCI-H460 lung),growth (NCI-H522 lung),growth (A549/ATCC NSCLC),growth (786-0 renal),growth (COLO 205 colon),growth (DU-145 prostate)
CC(C)(Cl)CCC1=C(Cl)C(=O)c2ccccc2C1=O,32.9%,62.8%,100%,59%,65.6%,-29.7% (active),82%,101%,84%,104%
COc1cc(/C=C\c2cc(OC)c(OC)c(OC)c2)cc(NS(=O)(=O)c2ccc(Cl)cc2)c1OC,41%,33.9%,48.7%,60.2%,13.8%,-9.34% (active),25.3%,39.3%,-4.81% (active),19.8%
Cc1cccc(Cl)c1NC(=O)c1ccc2nc(NC(=O)NC3CCN(C)CC3)sc2c1,82.3%,121%,95.5%,63.1%,114%,83.5%,91.5%,91.2%,37.4%,103%
COc1ccc(C2=NN(C(=O)c3ccc(S(C)(=O)=O)cc3)C(c3ccc(OC)c(OC)c3)C2)c(OC)c1 (stereo not given),104%,85.5%,93.9%,74.4%,107%,86.6%,91.7%,99.8%,111%,98%
Nc1nc(N)c(NC(=O)CNc2ccc(C(=O)O)cc2)c(N)n1,112%,98%,106%,107%,110%,92%,102%,107%,110%,121%
COc1ccc(-c2nc3sc(-c4ccc(OC)cc4)c(-c4ccc(OC)cc4)n3c2/C=C/c2ccc(C(C)C)cc2)cc1,95.6%,90.9%,96.5%,95.1%,101%,76.5%,95.2%,99.2%,107%,115%
Cc1ccc(S(=O)(=O)OCCN(CCOS(=O)(=O)c2ccc(C)cc2)c2c[nH]c(=O)[nH]c2=O)cc1,108%,99.2%,105%,108%,114%,125%,101%,112%,115%,124%
COc1cc(-c2nn3c(/C=C4/C(=O)Nc5ccccc54)c(-c4ccc(C)cc4)nc3s2)cc(OC)c1OC,51.2%,96.4%,73.5%,79.5%,29%,58%,29.8%,70.9%,68.5%,14%
O=C(CSSCC(=O)c1ccc(Cl)cc1)c1ccc(Cl)cc1,79.5%,88.6%,72.2%,78.6%,35.8%,58%,63.6%,85.9%,104%,94.4%
COc1ccc(-c2cc(-c3cccc(NS(C)(=O)=O)c3)nc(N)c2C#N)cc1,37.7%,62.8%,44.4%,52.3%,4.64% (active),-4.96% (active),33.6%,42.9%,-27% (active),5.82% (active)
O=C1Nc2ccc(Cl)cc2/C1=C\c1c(-c2ccc(Cl)cc2)nc2sc(C3CC3)nn12,67%,29.7%,61.3%,-0.353% (active),51.4%,42.9%,56.4%,31.8%,71.9%,59.2%
COc1cc(Cl)cc(-c2nn(-c3cccc(NC(=O)c4ccc(N5CCOCC5)c(C(F)(F)F)c4)c3)cc2-c2ccncc2)c1,79%,64.2%,89.6%,52.2%,29.3%,52.7%,45.5%,43.1%,52.7%,93.3%
COc1ccc(-c2nc3sccn3c2-c2nc3c([nH]2)C(=O)c2ccccc2C3=O)cc1,95.7%,95.1%,108%,107%,91.3%,96.8%,67.5%,89.4%,102%,104%
CSc1nc(=O)n(Cc2ccc(F)cc2)c(=O)n1Cc1ccc(C)cc1,101%,101%,112%,101%,105%,110%,88.5%,100%,94.6%,107%
